# Test results reported in ChEMBL document CHEMBL4296182, “CO-ADD screening of NIH NCI Diversity Set V”.
# For part of these data: Entries with a potency or affinity are not part of this list.
# Key:
# Staphylococcus aureus = assay: Antibacterial activity against Staphylococcus aureus MRSA ATCC 43300 (CO-ADD:GP_020); MIC in CAMBH media using NBS plates, by Resazurin F(560/590); format: functional; conditions: Concentration 20 uM, ASSAY_TEST Inhibition of Bacterial Growth, detection method Resazurin, Fluorescence (ex560/em590), MEDIA CAMHB, plate type 384well, CORNING #3640, time 18 hr
# Acinetobacter baumannii = assay: Antibacterial activity against Acinetobacter baumannii ATCC 19606 (CO-ADD:GN_034); MIC in CAMBH media using NBS plates, by Resazurin F(560/590); format: functional; conditions: Concentration 20 uM, ASSAY_TEST Inhibition of Bacterial Growth, detection method Resazurin, Fluorescence (ex560/em590), MEDIA CAMHB, plate type 384well, CORNING #3640, time 18 hr
# Escherichia coli = assay: Antibacterial activity against Escherichia coli ATCC 25922 (CO-ADD:GN_001); MIC in CAMBH media using NBS plates, by Resazurin F(560/590); format: functional; conditions: Concentration 20 uM, ASSAY_TEST Inhibition of Bacterial Growth, detection method Resazurin, Fluorescence (ex560/em590), MEDIA CAMHB, plate type 384well, CORNING #3640, time 18 hr
# Klebsiella pneumoniae = conditions: Concentration 20 uM; ASSAY_TEST Inhibition of Bacterial Growth; detection method Absorption (OD600); MEDIA CAMHB; plate type 384well; NBS; CORNING #3640; time 18 hr
# Candida albicans = conditions: 20 µM
# Cryptococcus neoformans = conditions: Concentration 20 uM; ASSAY_TEST Inhibition of Fungal Growth; detection method Resazurin; Absorption (OD600-OD570); plate type 384well; NBS; CORNING #3640
SMILES,Inhibition (Staphylococcus aureus) [%],Inhibition (Acinetobacter baumannii) [%],Inhibition (Escherichia coli) [%],Inhibition (Klebsiella pneumoniae) [%],Inhibition (Candida albicans) [%],Inhibition (Cryptococcus neoformans) [%]
CCOC(=O)C1CC(=O)c2cc(OC)c(OC)cc2C1 (centres undefined),-2.55,9.78,7.27,13.25,3.32,-12.53
COc1cc(NC(C)=O)c2ncccc2c1Br,8.44,-11.34,10.55,15.6,6.33,-16.73
O=[N+]([O-])c1cccnc1Oc1cc(Cl)c(Cl)cc1Cl,13.29,1.57,1.62,4.9,1.25,-4.41
c1ccc(NN(Cc2ccncc2)c2ccccc2)cc1,-5.2,-18.1,6,7.57,0.97,-6.08
CCN(CC)c1ccc(/C=C/c2cc(-c3ccccc3)c3ccccc3n2)cc1,16.67,5.92,4.61,11.78,4.35,-9.69
CC1CO/C(=C2\C(=O)OCC2C)C1 (centres undefined),4.79,-14.17,10.92,2.95,41.2,-12.83
Cc1ccncc1C(N)=O,0.11,-6.4,17.18,14.09,1.98,-4.15
Clc1nc(Oc2ccccc2)nc(-c2cn(-c3ccccc3)c3ccccc23)n1,2.81,4.85,6.07,3.03,-0.88,-13
O=C1OC(Cc2ccccc2)C(c2ccccc2)C1=O (centres undefined),9.75,11.9,6.23,14.26,6.87,-15.19
Nc1ccc(C(=O)c2cccs2)cn1,33.76,0,26.4,9.25,8.82,-0.14
O=C(O)Cc1sc(O)nc1O,3.49,-13.46,1.48,28.66,28.5,-2.77
Oc1ccc(N/C(S)=N/c2ccccc2)cc1,-2.99,11.99,-4.05,4.37,4.77,2.65
CCOC(=O)c1c(C)nc(C)c(C(=O)OCC)c1-c1cccnc1,-3.54,13,-4.27,5.06,0.35,-2.16
Oc1nc2ccccc2n1C1=CCNCC1,-11.2,-15.97,0.33,8.73,2.14,-5.4
Cc1cc(-n2cnc3c(O)ncnc32)ccc1N,0.18,-17.95,5.61,1.65,1.13,-8.1
CC1=Nc2ccccc2/C1=C\c1c(C)[nH]c2ccccc12,7.03,6.7,0.88,14.94,6.28,-2.97
COc1ccn(C2CCCCO2)c(=O)n1 (centres undefined),1.35,-10.23,3.33,6.04,0.65,-5.3
CSc1nc(O)c(Nc2cccc(Cl)c2)c(O)n1,7.02,14.23,-1.67,7.49,0,16.48
CCOC(=O)c1c[nH]nc1O,2.24,-6.35,-2.97,21.4,-1.88,1.44
O=C1NC(=O)C(Cc2ccccc2)(c2cccnc2)N1 (centres undefined),33.81,2.65,15.22,9.85,7.24,16.94
O=C(O)/C=C\C(=O)Nc1ccc(-c2ccccc2)cc1,-11.84,13.91,-6.62,15.61,23,-5.96
Nc1ccc2c(c1)nnn2-c1ccccc1,10.19,-3.79,12.06,-7.86,-4.43,-12.32
CCCCOc1ccc(NC(=O)Nc2nnc(C)s2)cc1,12.15,11.82,5.52,16.37,-3.65,-3.97
NC(=S)NC(=O)c1ccccc1,15.19,-5.77,13.89,14.46,2.89,-5.13
